Measurements as given in the supplement of paper PMC7411640.
Counter-ions that a name gives are not always drawn.

Test system: MDA-MB-468
Experiment: phospho-S6 immunofluorescence (DAPI-normalised), per-plate z-score; higher = higher phospho-S6 signal (less pathway suppression)
Settings: 24 h
Description: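 GPCR-targeted compound library (MedChemExpress HY-L006) tested on MDA-MB-468 PTEN-null TNBC cells in 384-well plates at 0.1, 1 or 10 uM, combined with vehicle, GDC0941 450 nM or lapatinib 1 uM, for 24 h. Phospho-S6 (S240/244) immunofluorescence normalised to DAPI and expressed as a per-plate z-score; values are the mean of biological triplicates.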

Row | SMILES | phospho-S6 immunofluorescence (z-score) (co-treatment: GDC0941 450 nM) | phospho-S6 immunofluorescence (z-score) (co-treatment: lapatinib 1 uM) | phospho-S6 immunofluorescence (z-score) (co-treatment: vehicle)
1 | Cc1ccccc1C(=O)Nc1ccc(C(=O)N2CCCC(N(C)C)c3ccccc32)cc1 (centres undefined) [Mozavaptan] (compound 10 µM) | -0.25 | -0.18 | -0.16
2 | CC(C)C(=O)OCC(=O)[C@@]12O[C@H](C3CCCCC3)O[C@@H]1C[C@H]1[C@@H]3CCC4=CC(=O)C=C[C@]4(C)[C@H]3[C@@H](O)C[C@@]12C [Ciclesonide] (compound 10 µM) | -3.85 | 0 | -1.25
3 | CC(CN1c2ccccc2Sc2ccccc21)N(C)C (centres undefined) [Promethazine (hydrochloride)] (compound 10 µM) | -1.86 | -2.76 | -0.84
4 | O=S(=O)(c1ccccc1)c1cnc2c(N3CCNCC3)cccc2c1 (compound 10 µM) | 0.13 | -2.25 | 0.76
5 | C[C@](N)(Cc1ccc(O)c(O)c1)C(=O)O (compound 10 µM) | -0.58 | 0.11 | -0.1
6 | C[C@H](NC(=O)c1cc(Cl)ccc1Oc1ccc(F)cc1)c1ccc(C(=O)O)cc1 (compound 10 µM) | -0.64 | 0.18 | 0.3
7 | Cc1nc2n(c(=O)c1CCN1CCC(c3noc4cc(F)ccc34)CC1)CCCC2O (centres undefined) [Paliperidone] (compound 10 µM) | 0.37 | 0.36 | 0.5
8 | CC(=O)Nc1cccc2c1c(Sc1ccc(Cl)cc1)c(C)n2CC(=O)O (compound 10 µM) | 0.52 | 0.08 | -0.17
9 | COc1ccc2cccc(CCNC(C)=O)c2c1 [Agomelatine] (compound 10 µM) | 0.97 | 0.54 | 0.35
10 | CCOc1ccccc1OCCN[C@H](C)Cc1ccc(OC)c(S(N)(=O)=O)c1 [Tamsulosin] (compound 10 µM) | -1.32 | 0.1 | -0.53
11 | CC1(C)O[C@@H]2C[C@H]3[C@@H]4C[C@H](F)C5=CC(=O)C=C[C@]5(C)[C@@]4(F)[C@@H](O)C[C@]3(C)[C@]2(C(=O)CO)O1 [Fluocinolone (Acetonide)] (compound 10 µM) | -0.92 | 0.83 | -0.53
12 | CN1CC2c3ccccc3Oc3ccc(Cl)cc3C2C1 (centres undefined) [Asenapine (hydrochloride)] (compound 10 µM) | -0.8 | -2.17 | 0
13 | N=C(N)NC(=O)Cc1c(Cl)cccc1Cl [Guanfacine (hydrochloride)] (compound 10 µM) | 0.64 | 0.23 | 0.38
